Test results from PubChem BioAssay AID1942 (Johns Hopkins Ion Channel Center, 2009).
Among all 2,400 compounds or so, about 580 (24%) were called active. Only a sample is shown. Values without a mark were called inactive.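 The calls were made as follows: active = activity change at or above the mean plus 3 SD of buffer wells without dofetilide, per plate; inactive = the rest.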

Biological target: Potassium voltage-gated channel subfamily KQT member 2 (Rattus norvegicus) (UniProt O88943)
Test: KCNQ2 potentiation in CHO cells – cell-based, FluxOR thallium flux, counter-screen for hERG block protector project, confirmation (AID 1942);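 also: normalized value minus buffer-control mean plus three SD of buffer wells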
Conditions: FluxOR thallium flux fluorescence, at 10 µM, active compounds read high

Potassium voltage-gated channel subfamily KQT member 2 (Rattus norvegicus), sequence (O88943 whole entry, looked up): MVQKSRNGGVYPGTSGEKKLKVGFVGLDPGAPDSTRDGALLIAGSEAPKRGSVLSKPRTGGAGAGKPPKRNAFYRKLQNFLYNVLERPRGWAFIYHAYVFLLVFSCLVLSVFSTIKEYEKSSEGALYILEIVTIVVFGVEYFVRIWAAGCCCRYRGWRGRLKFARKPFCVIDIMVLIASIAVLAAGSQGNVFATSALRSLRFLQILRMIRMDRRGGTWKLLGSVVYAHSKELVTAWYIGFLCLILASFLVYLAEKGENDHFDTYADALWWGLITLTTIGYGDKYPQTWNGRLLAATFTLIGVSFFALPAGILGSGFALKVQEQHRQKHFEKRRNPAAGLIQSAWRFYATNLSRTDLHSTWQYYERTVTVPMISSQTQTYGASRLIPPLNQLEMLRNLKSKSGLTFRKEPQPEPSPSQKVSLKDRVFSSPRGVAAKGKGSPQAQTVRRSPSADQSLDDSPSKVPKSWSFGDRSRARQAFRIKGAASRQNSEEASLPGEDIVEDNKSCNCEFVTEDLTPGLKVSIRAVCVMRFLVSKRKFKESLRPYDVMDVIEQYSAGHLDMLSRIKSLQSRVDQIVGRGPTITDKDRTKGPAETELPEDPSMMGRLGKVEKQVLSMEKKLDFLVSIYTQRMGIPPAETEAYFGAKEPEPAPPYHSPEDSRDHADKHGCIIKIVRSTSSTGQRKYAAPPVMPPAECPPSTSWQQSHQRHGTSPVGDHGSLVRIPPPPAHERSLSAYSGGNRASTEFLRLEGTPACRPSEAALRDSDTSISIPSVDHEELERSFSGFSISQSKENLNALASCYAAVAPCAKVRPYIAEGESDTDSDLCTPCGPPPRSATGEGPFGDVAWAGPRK

Row | SMILES | activity change, less the hit threshold
1 | CSC(=S)N/N=C/c1ccccc1 | 48% (active)
2 | Cc1ccc(SCc2ccc(C(=O)N3CCCC3)cc2)cc1 | -13.9%
3 | COc1cccc(C2C3=C(N=c4s/c(=C\c5ccc(OCC(=O)O)cc5)c(=O)n42)c2ccccc2CC3)c1 (stereo not drawn) | -38.5%
4 | CC(=O)N1CCc2cc(S(=O)(=O)N3c4ccccc4CC3C)ccc21 (stereo not drawn) | -13.9%
5 | O=C(C[n+]1ccccc1)N/N=C/c1ccc(Cl)c(Cl)c1 | -28.9%
6 | Cc1ccc(N/C=C/C(=O)c2cccs2)cc1 | -18%
7 | O=C(Nc1nc(=S)ss1)c1ccc(Cl)cc1Cl | 100% (active)
8 | O=C(N=C1SC2CS(=O)(=O)CC2N1c1cccc(Cl)c1Cl)C1CCCO1 (stereo not drawn) | -21.2%
9 | Clc1cccc(OCCCN2CCCC2)c1Cl | -9.5%
10 | O=C(O)c1ccc(CNC(=O)C23CC4CC(CC(C4)C2)C3)cc1 | -18.2%
11 | COc1cccc(C(=O)NNC(=O)C(=O)Nc2ccc(C)c(Cl)c2)c1 | 66.8% (active)
12 | CCC(=O)N1c2ccc(C)cc2C2=NNC(=S)NC21O (stereo not drawn) | -16.9%
13 | COC(=O)c1c(NC(=O)C(C)(C)C)csc1C | -9.2%
14 | O=C(NC(=S)N1CCN(c2ccccc2)CC1)c1ccccc1 | 11.4% (active)
15 | O=C(NC(=S)Nc1nc(-c2ccccc2)cs1)c1cccs1 | -22.7%
16 | C/C(=C/CCC(C)C1CCC2(C)C3CCC4C(C)(C)C(=O)CCC4(C)C3=CCC12C)C(=O)O (stereo not drawn) | -17.4%
17 | Cc1cccc(NC(=S)N/N=C2/CCCCc3ccccc32)c1 | -20.4%
18 | CCCn1c(=S)[nH]c2ccc(C(F)(F)F)cc21 | -3.6%
19 | O=C(CSc1ncnc2c1cnn2-c1ccc(Cl)cc1)NCc1ccc2c(c1)OCO2 | -11.1%
20 | NC(=O)c1cccc(N=Cc2cc(Cl)cc(Cl)c2O)c1 | 28.8% (active)
21 | COc1ccccc1C(=O)NNC(=O)C(=O)Nc1ccc(C)c(Cl)c1 | 126% (active)

Row | SMILES | activity change, less the hit threshold
22 | Cc1ccc(NC(=O)c2noc3c2CCC3)cc1C | -19.4%
23 | O=C(NC(=S)Nc1ccccc1)c1cccs1 | 3.3% (active)
24 | Cc1ccc(C(=O)N2CCN(c3ccccc3)CC2)cc1S(=O)(=O)N1CCCC1 | 1.9% (active)
25 | CC1CCc2c(sc(NS(=O)(=O)c3ccccc3)c2C(=O)OC(C)C)C1 (stereo not drawn) | 8.2% (active)
26 | O=C(CN1C(=O)COc2ccccc21)NCCCN1CCOCC1 | -8.4%
27 | OC(CNCC(c1ccc(Cl)cc1Cl)c1c[nH]c2ccccc12)c1ccccc1 (stereo not drawn) | -43.4%
28 | COc1ccc2c(C(=O)CN3CCN(c4ccccc4)CC3)c[nH]c2c1 | -21.6%
29 | CCOC(=O)C1=NN(C(=O)c2cccc(Br)c2)C(O)(C(C)(C)C)C1 (stereo not drawn) | 87.6% (active)
30 | COc1ccc(COC(=O)C2CCN(S(=O)(=O)c3cccs3)CC2)cc1 | -20.1%
31 | C[n+]1ccccc1/C=C/c1ccc(C#N)cc1 | -12.2%
32 | O=c1c2cc(Br)ccc2nc(-c2ccc(Cl)cc2)n1O | 133% (active)
33 | CCOC(=O)c1sc(NC(=S)NC(=O)c2ccc(OC)cc2)nc1C | -10.9%
34 | COC(=O)c1ccc(/C=C/c2ccc3cccc(OC)c3n2)cc1 | -22.1%
35 | Cc1ccc(NC(=O)CN2C(=O)N/C(=C/c3ccccc3OCc3cccc(C(=O)O)c3)C2=O)cc1 | -18.7%
36 | O=C(COc1ccc(Cl)cc1Cl)Nc1cccnc1 | -20.4%
37 | O=C(Nc1ccc(Oc2cccnc2)cc1)c1cccc([N+](=O)[O-])c1 | -14.1%
38 | CCOc1cc(N2CCCC2)ccc1[N+](=O)[O-] | -13.1%
39 | CC(C)Oc1ccccc1C1(c2ccccc2)NC(=O)NC1=O (stereo not drawn) | -22.4%
40 | COc1cccc(CN=c2c([N+](=O)[O-])nn(-c3ccccc3C)n2O)c1 | -19.6%
41 | O=C(CN1CCN(c2ccc(Cl)cc2)CC1)Nc1ccc(F)cc1 | -21.6%
42 | Cc1ccc(C)c(NC(=S)NNC(=O)c2csc3c2CCC(C)C3)c1 (stereo not drawn) | 14.5% (active)

Row | SMILES | activity change, less the hit threshold
43 | Clc1ccc(Cc2ccccc2)nn1 | -12.9%
44 | Cc1ccc(C(C)C)cc1OCCn1cncn1 | -20.3%
45 | O=C(COc1ccc2c3c(c(=O)oc2c1)CCC3)N[C@@H](Cc1ccccc1)C(=O)O | 8.1% (active)
46 | O=C(CSc1nc2ccccc2o1)NCc1n[nH]c(=O)c2ccccc12 | -12.3%
47 | COc1ccc(-c2nc3ccc(C(=O)NCC(OC)OC)cc3nc2-c2ccc(OC)c(OC)c2)cc1OC | -22.7%
48 | Cc1c(C)c2ccc(OCC(=O)N[C@@H](Cc3ccccc3)C(=O)O)cc2oc1=O | -10%
49 | Cc1cc(C(=O)NNC2CC(=O)N(c3ccc4ccccc4c3)C2=O)c(C)o1 (stereo not drawn) | -17.4%
50 | CCCn1c(SCC(N)=O)nc2c(c1=O)C1(CCCC1)Cc1ccccc1-2 | -2.1%
51 | COc1cccc(C(=O)NNC(=O)C(=O)Nc2cccc(Cl)c2C)c1 | 54.1% (active)
52 | Cc1ccccc1C(=O)Nc1nc(=S)ss1 | 58.6% (active)
53 | COc1ccc(OC)c(NC(=S)NC(=O)c2ccc(Br)o2)c1 | -6.9%
54 | COc1cccc(/C=C2/C(=O)NN(c3ccc(C)c(C)c3)C2=O)c1 | -18%
55 | CC1CCN(S(=O)(=O)c2ccc3nc(N4CCN(c5ccccc5)CC4)ccc3c2)CC1 | -25.2%
56 | O=C(O)CCCn1cc(NC(=O)COc2ccc(F)cc2)cn1 | -25.3%
57 | CC(C)(C)NS(=O)(=O)c1ccc(NC(=O)c2cc(-c3ccccc3)nc3ccccc23)cc1 | -22%
58 | N#Cc1c2n(c3c(=O)n(Cc4ccc(Cl)cc4)cnc13)CCCC2 | -19.7%
59 | CCCCc1c(O)nc(SCC(=O)O)[nH]c1=O | -17.9%
60 | Cc1ccc(CNS(=O)(=O)c2cc3c4c(c2)CCN4C(=O)CC3)cc1 | -11.7%
61 | Cc1c(C(=O)NNC(=O)c2ccncc2)oc2ccc(Br)cc12 | -16.1%
62 | Fc1ccccc1N1CCN(c2cnc3ccccc3n2)CC1 | -14.5%
63 | O=C(CN1CCCCCCC1)Nc1cccc(Cl)c1Cl | -20.9%
